Data on 5 molecules can be found in PubChem BioAssay.

Activity calls are given as the source filed them.

The nature of test [1]: optical density shifts of acrAB sulA E. coli – strain DRC41, OD650, 48 h, E. coli filamentation inducer project, primary screen (AID 1152).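 Note: E. coli MC1000 strain DRC41 lacking acrAB efflux pump and sulA.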 As to conditions: higher = more signal, called active from +8 up or from −8 down.
Test [2] in a line: probe aLefty1 binding on compound microarray – biochemical, small-molecule microarray, 635/667 nm fluorescence, primary screen (AID 1153).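 Note: score merges spot fluorescence with signal-to-noise ratio from the scanned slide images.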 As to conditions: higher = more signal.
A short description of test [3]: plasmodial surface anion channel blockers, osmotic lysis – cell-based, P. falciparum Indochina, OD700, 1 h, primary screen (AID 1154). As to conditions: P. falciparum Indochina infected RBC osmotic lysis, higher = more signal, called active from +8 up or from −8 down.
Test [4] in a line: plasmodial surface anion channel blockers, osmotic lysis – cell-based, P. falciparum Indochina, OD700, 2 h, primary screen (AID 1155).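 Note: lysis reports solute entry through the parasite surface anion channel PSAC.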 As to conditions: P. falciparum Indochina infected erythrocytes, higher = more signal, called active from +8 up or from −8 down.
Test [5] can be described thus: changes in parasitized red cell lysis, either direction – P. falciparum Indochina, OD700, 3 h, PSAC antagonist project, primary screen (AID 1156). As to conditions: P. falciparum-infected erythrocytes, osmotic lysis, higher = more signal, called active from +8 up or from −8 down.
Test [6] in a line: plasmodial surface anion channel blockers, osmotic lysis – cell-based, P. falciparum Indochina, OD700, 18 h, primary screen (AID 1157). As to conditions: P. falciparum Indochina infected erythrocytes, osmotic lysis OD700, 18 h; higher = more signal, called active from +8 up or from −8 down.
The nature of test [7]: S6 kinase pathway phospho-S6 level changes – cell-based, A549, cytoblot, luminescence, serum-stimulated, primary screen (AID 1158).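 Note: serum-stimulated A549 lung adenocarcinoma cells; signal is phosphorylated S6 detected by cytoblot immunostaining with HRP secondary.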 As to conditions: 5 h, higher = more signal.
Test [8] addresses NADPH oxidase 2 (Homo sapiens) (UniProt P04839). The test can be described thus: compounds shifting NOX2 Amplex Red fluorescence – cell-based, HEK293-NOX2, PMA-stimulated, NOX inhibitor project, primary screen (AID 1159). Note: test concentration not given here. As to conditions: 45 min, higher = more signal, called active from +8 up or from −8 down.
In test [9] the target is NADPH oxidase 4 (Homo sapiens) (UniProt Q9NPH5). Briefly: compounds shifting NOX4 Amplex Red fluorescence – cell-based, HEK293-NOX4, tetracycline-induced, NOX inhibitor project, primary screen (AID 1160). As to conditions: HEK293-NOX4, Amplex Red H2O2 fluorescence, 45 min; higher = more signal, called active from +8 up or from −8 down.
Sequence of NADPH oxidase 4 (Homo sapiens) (Q9NPH5 whole entry, looked up): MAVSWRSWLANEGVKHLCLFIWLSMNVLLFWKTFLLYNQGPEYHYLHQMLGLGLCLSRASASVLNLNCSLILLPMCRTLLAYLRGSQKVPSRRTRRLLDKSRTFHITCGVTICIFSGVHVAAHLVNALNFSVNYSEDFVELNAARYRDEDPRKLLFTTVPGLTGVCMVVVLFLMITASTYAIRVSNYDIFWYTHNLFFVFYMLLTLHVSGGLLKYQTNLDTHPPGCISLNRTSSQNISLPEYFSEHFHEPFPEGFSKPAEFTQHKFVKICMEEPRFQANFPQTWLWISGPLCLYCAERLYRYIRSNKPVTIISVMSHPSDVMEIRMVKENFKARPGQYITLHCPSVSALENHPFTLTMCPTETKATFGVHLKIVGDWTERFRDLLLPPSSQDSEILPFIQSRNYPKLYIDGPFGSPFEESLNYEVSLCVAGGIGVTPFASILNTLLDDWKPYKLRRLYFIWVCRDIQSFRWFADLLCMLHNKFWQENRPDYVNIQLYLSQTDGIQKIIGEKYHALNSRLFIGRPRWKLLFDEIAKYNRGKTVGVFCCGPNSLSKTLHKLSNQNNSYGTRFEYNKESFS
Test [10] addresses NADPH oxidase 5 (Homo sapiens) (UniProt Q96PH1). Briefly: compounds shifting NOX5 Amplex Red fluorescence – cell-based, HEK293-NOX5, NOX inhibitor project, primary screen (AID 1161). As to conditions: HEK293-NOX5, ionomycin, 45 min, higher = more signal.
The nature of test [11]: compound effects on lung adenocarcinoma cell viability – A549, calcein-AM fluorescence, 48 h, basal, profiling panel (AID 1162). Note: test concentration not given here. As to conditions: higher = more signal.
The nature of test [12]: compound effects on differentiated 3T3-L1 adipocyte viability – cell-based, 3T3-L1 adipocytes, calcein-AM fluorescence, 48 h, basal, profiling panel (AID 1163). Note: test concentration not given here. As to conditions: 3T3-L1 adipocytes viability, higher = more signal.
Test [13] in a line: compound effects on hepatocellular carcinoma cell viability – HepG2, calcein-AM fluorescence, 48 h, basal, profiling panel (AID 1164). Note: test concentration not given here. As to conditions: higher = more signal.
Test [14] is described as follows: compound effects on multiple myeloma cell viability – MM1S, calcein-AM fluorescence, 48 h, basal, profiling panel (AID 1165). Note: test concentration not given here. As to conditions: higher = more signal.
Test [15] is described as follows: calcein-AM signal in unstimulated myeloma cells – cell-based, calcein-AM fluorescence, 48 h, PK04 Diversity Set, profiling panel (AID 1166).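 Note: cells grown under basal conditions without added stimulus; test concentration not given here.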 As to conditions: RPMI8226 myeloma viability, higher = more signal.
Test [16] in a line: JC-1 mitochondrial signal, unstimulated HepG2 cells – cell-based, JC-1 fluorescence, 24 h, 100 nL compound, profiling panel (AID 1167). Note: test concentration not given here. As to conditions: HepG2 mitochondrial potential, higher = more signal.
Test [17] can be described thus: JC-1 mitochondrial signal, unstimulated adipocytes – cell-based, JC-1 fluorescence, 3T3-L1 adipocytes, 24 h, 100 nL compound, profiling panel (AID 1168). Note: test concentration not given here. As to conditions: JC-1 mitochondrial fluorescence, higher = more signal, called active from +8 up or from −8 down.
Test [18] is described as follows: JC-1 mitochondrial signal, unstimulated myeloma cells – cell-based, JC-1 fluorescence, RPMI8226, 24 h, 100 nL compound, profiling panel (AID 1169). Note: test concentration not given here. As to conditions: JC-1 mitochondrial potential fluorescence, higher = more signal.
Test [19] is described as follows: JC-1 mitochondrial signal, unstimulated MM1S myeloma – cell-based, JC-1 fluorescence, 24 h, 100 nL compound, profiling panel (AID 1170). Note: test concentration not given here. As to conditions: MM1S mitochondrial potential, higher = more signal.
The nature of test [20]: resazurin metabolic signal in A549 cells – cell-based, resazurin fluorescence, 24 h, PK04 Diversity Set, profiling panel (AID 1171). Note: test concentration not given here. As to conditions: A549 viability, higher = more signal, called active from +8 up or from −8 down. A general note: Resazurin is reduced to fluorescent resorufin, in cell work by metabolically active cells.

Sequence of NADPH oxidase 2 (Homo sapiens) (P04839 whole entry, looked up): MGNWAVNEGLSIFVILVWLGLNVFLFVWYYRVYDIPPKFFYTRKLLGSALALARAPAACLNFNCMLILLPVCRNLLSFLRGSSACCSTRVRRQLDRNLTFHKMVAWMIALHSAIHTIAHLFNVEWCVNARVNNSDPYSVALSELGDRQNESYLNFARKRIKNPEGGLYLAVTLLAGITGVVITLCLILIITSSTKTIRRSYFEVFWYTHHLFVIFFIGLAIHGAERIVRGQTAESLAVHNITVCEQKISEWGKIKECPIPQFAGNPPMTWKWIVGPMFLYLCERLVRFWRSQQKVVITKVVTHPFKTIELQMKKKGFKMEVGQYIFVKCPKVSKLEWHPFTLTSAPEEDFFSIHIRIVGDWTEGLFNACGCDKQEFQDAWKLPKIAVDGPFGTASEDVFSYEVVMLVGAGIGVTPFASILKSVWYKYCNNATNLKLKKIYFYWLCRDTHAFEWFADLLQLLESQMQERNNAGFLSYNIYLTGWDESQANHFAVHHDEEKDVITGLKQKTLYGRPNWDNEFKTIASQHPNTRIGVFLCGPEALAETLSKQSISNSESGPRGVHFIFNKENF
Sequence of NADPH oxidase 5 (Homo sapiens) (Q96PH1 whole entry, looked up): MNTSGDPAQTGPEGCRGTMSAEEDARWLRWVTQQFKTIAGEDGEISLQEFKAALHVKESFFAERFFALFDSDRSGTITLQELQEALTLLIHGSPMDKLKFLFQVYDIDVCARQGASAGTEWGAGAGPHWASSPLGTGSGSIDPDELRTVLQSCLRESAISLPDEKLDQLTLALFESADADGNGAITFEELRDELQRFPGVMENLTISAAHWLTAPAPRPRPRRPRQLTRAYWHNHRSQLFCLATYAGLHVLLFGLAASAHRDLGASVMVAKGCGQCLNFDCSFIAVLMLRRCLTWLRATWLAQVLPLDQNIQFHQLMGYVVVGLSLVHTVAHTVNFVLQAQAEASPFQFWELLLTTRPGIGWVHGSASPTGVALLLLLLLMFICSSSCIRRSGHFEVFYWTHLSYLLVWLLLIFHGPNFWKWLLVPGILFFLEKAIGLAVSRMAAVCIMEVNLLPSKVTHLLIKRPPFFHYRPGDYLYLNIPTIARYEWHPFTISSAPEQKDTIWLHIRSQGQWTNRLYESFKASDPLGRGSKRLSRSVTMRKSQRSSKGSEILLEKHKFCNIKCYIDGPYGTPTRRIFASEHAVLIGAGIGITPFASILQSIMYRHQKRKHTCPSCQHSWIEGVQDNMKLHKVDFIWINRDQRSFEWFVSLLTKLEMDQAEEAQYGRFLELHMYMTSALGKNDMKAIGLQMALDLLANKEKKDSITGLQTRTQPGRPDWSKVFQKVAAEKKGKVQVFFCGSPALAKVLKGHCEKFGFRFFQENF

For `COC(=O)c1c(CC[C@@H](CO)NC(=O)N[C@@H](Cc2ccccc2)Cn2cc(-c3ccccn3)nn2)oc(C(=O)N2CCOCC2)c1C(=O)OC`, the z-score was -0.55 (inactive) in test [1]; 0.179 (inactive) in [3]; 0.571 (inactive) in test [4]; 0.521 (inactive) in test [5]; 0.729 (inactive) in test [6]; 0.291 in test [7]. Further, the z-score in test [8] was -1.76 (inactive); in test [9], -0.4 (inactive); in test [10] it was -1.88; in test [11], 0.122; in [12] it was 0.17; in test [13], -1.31. Besides, the z-score in [14] is 0.527; in [15] it was 0.642; in test [16] it was -0.105; in test [17] it was 0.0526 (inactive); in test [18], -0.652; in test [19] it was -0.0834. Further, the z-score in test [20] was 0.765 (inactive). In addition, the composite z-score in [2] came out at 0.149.

Consider `C=CCN1Cc2ccccc2[C@@H]2OC(c3ccc(OCCCO)cc3)=N[C@]2(CCS(=O)(=O)c2ccccc2)C1=O`, for which the z-score in test [1] was 0.576 (inactive); in test [3] it was 27.2 (active); in [4] it was 20.3 (active); in test [5], 2.26 (inactive); in test [6], 3.22 (inactive); in test [7], -0.0454. For the same molecule, the z-score in test [8] was -1.38 (inactive); in test [9] it was 0.827 (inactive); in test [10], 0.0284; in test [11], -0.251; in test [12] it was 0.771; in test [13], 0.574. The z-score in [14] was -1.12; in [15], -0.664; in test [16], -0.187; in [17], -0.303 (inactive); in [18], -1.06; in test [19] it was -0.181. In addition, the z-score in [20] was 0.315 (inactive). In addition, the composite z-score in [2] is 0.415.

For the molecule `NCCCCCNC(=O)[C@H]1C[C@H]2C(=O)N[C@@H](Cc3ccccc3)C(=O)N2[C@H]1c1cccc(OCCO)c1`, the z-score in test [1] is 0.545 (inactive); in test [3] it was 3.99 (inactive); in test [4], 0.812 (inactive); in test [5], -0.685 (inactive); in test [6], 0.325 (inactive); in test [7] it was -0.136. For the same molecule, the z-score in [8] was 1.38 (inactive); in [9] it was 0.875 (inactive); in test [10], 0.434; in [11], 1.15; in test [12], -0.14; in test [13] it was 1.19. The z-score in test [14] is 0.079; in [15], 0.226; in test [16], 0.96; in [17] it was -0.67 (inactive); in test [18], -0.288; in test [19], 0.948. Moreover, the z-score in [20] was 1.35 (inactive). In test [2], this molecule registered a composite z-score of 1.17.

With `CCC(CC)C(O)C1C=CC2C(=O)N(c3ccccc3)C(=O)C2N1Nc1ccccc1` (stereo not given), the z-score in test [1] is 0.878 (inactive); in [3], 4.73 (inactive); in test [4], 0.696 (inactive); in [5] it was 0.301 (inactive); in [6], 0.95 (inactive); in test [7], -0.709. The z-score is -0.588 (inactive) in test [8]; -3.29 (inactive) in test [9]; -3.4 in test [10]; 0.857 in test [11]; -1.31 in test [12]; 1.72 in test [13]. For the same molecule, the z-score in test [14] was -0.127; in test [15], -0.092; in test [16] it was -1.48; in [17], -2.32 (inactive); in [18], 0.0116; in test [19], -0.403. The z-score in test [20] was 0.328 (inactive). In addition, the composite z-score in test [2] worked out at 0.947.

On to `[N-]=[N+]=NCc1ccccc1[C@@H]1OC(c2ccc(OCCCO)cc2)=N[C@]1(CCS(=O)(=O)c1ccccc1)C(N)=O`, for which the z-score in test [1] was 1.06 (inactive); in [3], 26.4 (active); in test [4], 14.7 (active); in [5] it was 0.618 (inactive); in test [6], 1.75 (inactive); in test [7], -0.353. In addition, the z-score is -0.282 (inactive) in test [8]; 1.13 (inactive) in [9]; 2.23 in test [10]; 0.338 in test [11]; -0.676 in test [12]; 0.834 in [13]. The z-score in [14] was 0.369; in test [15], 0.102; in test [16], -1.67; in test [17], -0.0551 (inactive); in test [18] it was -0.875; in [19] it was -1.16. For the same molecule, in [20], the z-score was -0.174 (inactive). For the same molecule, the composite z-score in test [2] is 0.428.
